From PubChem BioAssay (NCATS)
Inconclusive results are not listed. Activity calls are given as the source filed them. Calls follow the shape of the dose curve; as a rule, active = well fitted curve in the direction sought with a large enough effect; inconclusive = small, poorly fitted or top-dose-only effect, or another doubt; inactive = no such curve, though single readings can be large; an effect the other way counts as inactive or inconclusive.

Assay: BET inhibitor-based combinations targeting novel dependencies in MECOM-rearranged (r) AML: UCSD-AML1 cell line (AID 2202235); also: nearly all actives have a fitted effect of over 40% in size;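 as to viability (% of control): plate controls were DMSO vehicle wells for no effect and blank wells for full effect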
Settings: UCSD-AML1 AML cells viability, CellTiter-Glo, 48 h; series mostly up to 46 µM; viability (% of control): at the top concentration
Outline: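 Seeding density was 500 cells/well, and drug exposure lasted 48 hr under standard culture conditions. Read-out used CellTiter-Glo reagent with a 15 min room-temperature incubation before luminescence measurement; AUC and Z-AUC summarize the normalized responses.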
Potency is read from the fitted curve at half-maximal effect.

Row | Structure (SMILES) | viability (% of control) | Potency
1 | NC(=O)c1ccc(I)c([N+](=O)[O-])c1 | 109% (inactive) | 
2 | CC(C)c1ccc2oc3nc(N)c(C(=O)O)cc3c(=O)c2c1 | 95.3% (inactive) | 
3 | c1coc(CNc2ncnc3nc[nH]c23)c1 | 104% (inactive) | 
4 | CC(=O)Oc1cc2c(s1)CCN(C(C(=O)C1CC1)c1ccccc1F)C2 (centres undefined) | 104% (inactive) | 
5 | COc1ccc(-c2coc3cc(O)cc(O)c3c2=O)cc1 | 88.7% (inactive) | 
6 | CCC(c1ccc(O)cc1)C(CC)c1ccc(O)cc1 (centres undefined) | 94.5% (inactive) | 
7 | CNC(=O)[C@H](Cc1ccccc1)NC(=O)[C@H](CC(C)C)[C@H](CSc1cccs1)C(=O)NO | 101% (inactive) | 
8 | CC(C)Oc1ccc2c(=O)c(-c3ccccc3)coc2c1 | 106% (inactive) | 
9 | CCCCOCCOc1nc(-c2ccc(C(=O)O)c(F)c2)sc1C | 99.5% (inactive) | 
10 | CCC(=O)O[C@]1(C(=O)CCl)[C@@H](C)C[C@H]2[C@@H]3CCC4=CC(=O)C=C[C@]4(C)[C@@]3(F)[C@@H](O)C[C@@]21C | 106% (inactive) | 
11 | CC[C@@H]1C(=O)N(C)c2cnc(Nc3ccc(C(=O)NC4CCN(C)CC4)cc3OC)nc2N1C1CCCC1 |  | 0.105 µM (active)
12 | CCOc1cc(N)c(Cl)cc1C(=O)NCC1CN(Cc2ccc(F)cc2)CCO1 (centres undefined) | 108% (inactive) | 
13 | CC(=O)O[C@]1(C(C)=O)CC[C@H]2[C@@H]3C=C(C)C4=CC(=O)CC[C@]4(C)[C@H]3CC[C@@]21C | 101% (inactive) | 
14 | Cc1ccc(NC(=O)c2cccc(N(C)C)c2)cc1NC(=O)c1ccc(O)cc1 | 90.7% (inactive) | 
15 | COC(=O)C[C@](O)(CCCC(C)(C)O)C(=O)O[C@@H]1C(OC)=C[C@]23CCCN2CCc2cc4c(cc2[C@H]13)OCO4 |  | 0.0148 µM (active)
16 | COc1ccc(C[C@@H](C)[C@@H](C)Cc2ccc(OC)c(OC)c2)cc1OC | 96.8% (inactive) | 
17 | CC(COc1ccccc1)N(CCCl)Cc1ccccc1 (centres undefined) | 88.3% (inactive) | 
18 | CCCCC(=O)O[C@]1(C(=O)CO)[C@@H](C)C[C@H]2[C@@H]3CCC4=CC(=O)C=C[C@]4(C)[C@@]3(F)[C@@H](O)C[C@@]21C | 114% (inactive) | 
19 | CCN(c1ccccc1)c1cc(NC)[n+](C)c(C)n1 | 108% (inactive) | 
20 | COc1ccc(C(=O)CC(=O)c2ccc(C(C)(C)C)cc2)cc1 | 103% (inactive) | 
21 | COc1ccccc1C(=O)Nc1cc2c(cc1N1CCCCC1)n(C)c(=O)n2C | 95.5% (inactive) | 
22 | CC[C@@H](C)[C@H](NC(=O)[C@H](CC1CCCCC1)NC(=O)c1ccno1)C(=O)N1CCC2(CCc3ccccc32)CC1 | 14.3% (inactive) | 
23 | N=C(N)c1ccc2cc(OC(=O)c3ccc(N=C(N)N)cc3)ccc2c1 |  | 23.5 µM (active)
24 | CCCCCCCN(CC)CCCC(O)c1ccc(NS(C)(=O)=O)cc1 (centres undefined) | 79.6% (inactive) | 
25 | CCOC(=O)c1c(C)n(C)c2ccc(O)cc12 | 99.8% (inactive) | 
26 | CCN(CC)CCOc1ccc(Cc2ccccc2)cc1 | 98.2% (inactive) | 
27 | C[C@]12CC[C@@H]3c4ccc(O)cc4C[C@@H](CCCCCCCCCS(=O)CCCC(F)(F)C(F)(F)F)[C@H]3[C@H]1CC[C@H]2O (some centres undefined) | 94.9% (inactive) | 
28 | Cc1nnc(NS(=O)(=O)c2ccc(N)cc2)s1 | 104% (inactive) | 
29 | O=C(/C=C/N1C[C@H]2C[C@@H]1CN2c1ccccn1)c1ccccc1O | 82.4% (inactive) | 

Assay: BET inhibitor-based combinations targeting novel dependencies in MECOM-rearranged (r) AML: AML-191 cell line (AID 2202236; also: nearly all actives have a fitted effect of over 35% in size;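 as to viability (% of control): plate controls were vehicle wells for no effect and wells without cells for full effect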)
Settings: AML-191 viability, CellTiter-Glo luminescence, 48 h; series mostly up to 46 µM; viability (% of control): at the top concentration
Outline: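 Readout: CellTiter-Glo luminescence. Exposure: 48 h, 11 concentrations, 500 cells/well. Metric: AUC and within-line Z-AUC after DMSO/empty-well normalization.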

Row | Structure (SMILES) | viability (% of control) | Potency
30 | CC(=O)Oc1cc2c(s1)CCN(C(C(=O)C1CC1)c1ccccc1F)C2 (centres undefined) | 105% (inactive) | 
31 | COc1ccc(-c2coc3cc(O)cc(O)c3c2=O)cc1 | 73.5% (inactive) | 
32 | CNC(=O)[C@H](Cc1ccccc1)NC(=O)[C@H](CC(C)C)[C@H](CSc1cccs1)C(=O)NO |  | 13.2 µM (active)
33 | CCC(C)(C)C(=O)O[C@H]1C[C@@H](C)C=C2C=C[C@H](C)[C@H](CC[C@@H]3C[C@@H](O)CC(=O)O3)[C@H]21 | 86.8% (inactive) | 
34 | CCCCOCCOc1nc(-c2ccc(C(=O)O)c(F)c2)sc1C |  | 2.63 µM (active)
35 | CCOc1cc(N)c(Cl)cc1C(=O)NCC1CN(Cc2ccc(F)cc2)CCO1 (centres undefined) | 103% (inactive) | 
36 | Cc1ccc(NC(=O)c2cccc(N(C)C)c2)cc1NC(=O)c1ccc(O)cc1 | 90.5% (inactive) | 
37 | COC(=O)C[C@](O)(CCCC(C)(C)O)C(=O)O[C@@H]1C(OC)=C[C@]23CCCN2CCc2cc4c(cc2[C@H]13)OCO4 |  | 0.059 µM (active)
38 | COc1ccc(C[C@@H](C)[C@@H](C)Cc2ccc(OC)c(OC)c2)cc1OC |  | 18.6 µM (active)
39 | CC(COc1ccccc1)N(CCCl)Cc1ccccc1 (centres undefined) | 94.3% (inactive) | 
40 | CCCCC(=O)O[C@]1(C(=O)CO)[C@@H](C)C[C@H]2[C@@H]3CCC4=CC(=O)C=C[C@]4(C)[C@@]3(F)[C@@H](O)C[C@@]21C |  | 0.0132 µM (active)
41 | CCN(c1ccccc1)c1cc(NC)[n+](C)c(C)n1 | 102% (inactive) | 
42 | NCc1c[nH]c(=S)n1[C@H]1CCc2c(F)cc(F)cc2C1 | 78% (inactive) | 
43 | COc1ccc(C(=O)CC(=O)c2ccc(C(C)(C)C)cc2)cc1 |  | 20.9 µM (active)
44 | COc1ccccc1C(=O)Nc1cc2c(cc1N1CCCCC1)n(C)c(=O)n2C | 106% (inactive) | 
45 | N=C(N)c1ccc2cc(OC(=O)c3ccc(N=C(N)N)cc3)ccc2c1 |  | 23.5 µM (active)
46 | CCCCCCCN(CC)CCCC(O)c1ccc(NS(C)(=O)=O)cc1 (centres undefined) | 74.6% (inactive) | 
47 | CCOC(=O)c1c(C)n(C)c2ccc(O)cc12 | 99.9% (inactive) | 
48 | Cc1nnc(NS(=O)(=O)c2ccc(N)cc2)s1 | 97.8% (inactive) | 
49 | O=C(/C=C/N1C[C@H]2C[C@@H]1CN2c1ccccn1)c1ccccc1O | 87.7% (inactive) | 
